Source: PubChem BioAssay (NCATS)
Records with an inconclusive call do not appear. Activity calls are given as the source filed them. The call rests on the fitted dose curve; in most records, active means well fitted curve in the direction sought with a large enough effect; inconclusive means small, poorly fitted or top-dose-only effect, or another doubt; inactive means no such curve, though single readings can be large; an effect the other way counts as inactive or inconclusive.

Key:
[1] = qHTS for Activators of Parkin Expression: LOPAC Validation Assay (NLuc Reporter) (AID 720572)
In short: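 Neuronal line stably carrying a FLuc/NLuc coincidence reporter under the Parkin promoter, seeded 24 h, then dosed in 7-point series for 24 h at 37 C. NLuc luminescence read after FLuc; normalized to DMSO and positive control (100%).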

[2] = qHTS for Activators of Parkin Expression: LOPAC Validation Assay (FLuc Reporter) (AID 720573)
In short: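 Cells seeded, 24 h; compounds pinned, 7-pt dose response; 24 h at 37 C/5% CO2; volume reduced; FLuc reagent 10 min RT; luminescence read. Normalization: DMSO = 0, positive control = 100%.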

[3] = target: T1, Hexokinase-4 (Homo sapiens) + Glucokinase regulatory protein (Homo sapiens) (UniProt P35557+Q14397); assay: qHTS assay for inhibitors of recombinant human GCK-GKRP interaction: Diaphorase-coupled assay (AID 743205)
T1 sequence (P35557 whole entry, looked up): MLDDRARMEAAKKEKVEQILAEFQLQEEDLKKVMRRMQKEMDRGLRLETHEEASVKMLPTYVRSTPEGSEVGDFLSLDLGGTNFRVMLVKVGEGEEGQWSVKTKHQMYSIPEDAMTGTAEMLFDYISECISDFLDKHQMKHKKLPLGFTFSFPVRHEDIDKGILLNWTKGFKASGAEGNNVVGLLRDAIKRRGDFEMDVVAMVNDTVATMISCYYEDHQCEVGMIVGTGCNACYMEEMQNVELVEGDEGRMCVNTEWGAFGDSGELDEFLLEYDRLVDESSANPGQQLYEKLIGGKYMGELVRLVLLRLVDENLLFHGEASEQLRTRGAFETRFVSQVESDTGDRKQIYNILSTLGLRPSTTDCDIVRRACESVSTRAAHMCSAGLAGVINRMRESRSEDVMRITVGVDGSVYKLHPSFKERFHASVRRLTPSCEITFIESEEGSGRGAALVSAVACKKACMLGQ
T1 sequence (Q14397 whole entry, looked up): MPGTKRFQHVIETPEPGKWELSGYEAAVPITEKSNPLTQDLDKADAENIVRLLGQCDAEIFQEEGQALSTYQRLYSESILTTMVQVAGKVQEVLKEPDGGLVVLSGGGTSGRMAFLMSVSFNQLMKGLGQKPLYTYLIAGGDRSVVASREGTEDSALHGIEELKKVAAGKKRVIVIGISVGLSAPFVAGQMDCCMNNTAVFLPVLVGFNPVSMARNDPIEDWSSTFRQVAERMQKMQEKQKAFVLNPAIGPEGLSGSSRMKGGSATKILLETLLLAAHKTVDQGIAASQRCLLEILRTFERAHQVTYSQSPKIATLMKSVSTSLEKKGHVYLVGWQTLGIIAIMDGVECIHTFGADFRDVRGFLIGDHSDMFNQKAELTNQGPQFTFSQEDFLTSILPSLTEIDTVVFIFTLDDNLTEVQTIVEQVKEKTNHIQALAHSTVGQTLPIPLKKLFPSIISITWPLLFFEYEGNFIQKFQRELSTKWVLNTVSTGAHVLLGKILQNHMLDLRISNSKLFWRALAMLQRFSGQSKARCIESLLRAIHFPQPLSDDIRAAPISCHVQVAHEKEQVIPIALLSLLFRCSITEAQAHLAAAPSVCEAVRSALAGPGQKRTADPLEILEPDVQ
In short: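 25 mM Hepes pH 7.6, 5 mM glucose, 0.4 mM ATP, 4 U/ml G6PDH; 10 nM each GST-GCK/FLAG-GKRP. Kinetic fluorescence read, 1/min × 30 min. Normalized: DMSO ± enzyme = max/min.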

[4] = target: T1, Hexokinase-4 (Homo sapiens) + Glucokinase regulatory protein (Homo sapiens); assay: qHTS assay for inhibitors of recombinant human GCK-GKRP interaction: ADP-Glo assay (AID 743206);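 further: plate controls were DMSO plus enzyme for no effect and no enzyme for full effect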
In short: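 GST-GCK and FLAG-GKRP (15 nM each in the dispensed mix, with 2 uM S6P) react with 0.4 mM ATP and 5 mM glucose (final) in Hepes pH 7.6 for 60 min at room temperature. ADP is measured by ADP-Glo luminescence.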

[5] = target: T1, Hexokinase-4 (Homo sapiens) + Glucokinase regulatory protein (Homo sapiens); assay: qHTS assay for inhibitors of recombinant human GCK-GKRP interaction: HTRF assay (AID 743207);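 further: 0% = DMSO with GCK present and -100% = DMSO wells lacking GCK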
In short: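 5 nM GST-GCK + 5 nM FLAG-GKRP + 2 uM S6P, pH 7.1 buffer (25 mM Hepes, 2 mM MgCl2, 25 mM KCl, 1 mM DTT, Tween/BSA); pin-transferred cpd; anti-FLAG XL665/anti-GST K; 60 min RT; HTRF.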

[6] = qHTS assay for measurement of the activity of small molecule inhibitors on Zika virus induced Caspase-3 activity in human iPSC derived neural progenitor cells (hNPCs) (AID 1224857); further: % of control where 0% means no effect; nearly all actives have a fitted effect of over 65% in size
In short: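 Values are percent inhibition of virus-induced caspase-3/7 signal, scaled between uninfected cells and ZIKV-infected cells. Infection used 2 FFU/cell for 6 h after 1 h compound exposure.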

[7] = qHTS assay for measurement of the activity of small molecule inhibitors on Zika virus induced Caspase-3 activity in human astrocytoma cells (AID 1224859);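 further: plate controls were ZIKV-infected untreated cells for no effect and uninfected cells for full effect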
In short: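 Compound added 1 h pre-infection; ZIKV 2 FFU/cell on SNB-19 cells, 6 h, 37 C/5% CO2. Caspase-Glo 3/7 luminescence; values as % inhibition of ZIKV-induced caspase activity.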

[8] = qHTS Assay for Identifying Gametocytocidal Compounds (AID 743244);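 further: on the % scale 0 is the no-effect control and ±100 the full control effect; actives lower the fluorescent signal which means gametocytes are killed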; details: P. falciparum 3D7 stage III-V gametocytes, alamarBlue, 72 h; max response: hits give low values
In short: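 Stage III–V gametocytes of P. falciparum 3D7 were seeded at 20,000 cells/well onto pre-dispensed compounds. After 72 h, 37 °C, 5% CO2, alamarBlue was added for another 24 h.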

Brc1c(Br)c(Br)c2n[nH]nc2c1Br
inactive: Potency [1] | Potency [2] | outcome [3] | Potency [4] | Potency [5] | Potency [6] | Potency [7]

CC12C(=O)OC(=O)C1(C)C1CCC2O1 (stereo not drawn)
inactive: Potency [1] | Potency [2] | outcome [3] | Potency [4] | Potency [5] | max response [8] 3.18% | Potency [6] | Potency [7]

O=C(c1cc(O)c(O)c([N+](=O)[O-])c1)c1ccccc1F
inactive: Potency [1] | Potency [2] | outcome [3] | Potency [4] | Potency [5] | max response [8] 18.1% | Potency [6] | Potency [7]

NC(=O)C(=O)O
inactive: Potency [1] | Potency [2] | outcome [3] | Potency [4] | Potency [6]
